SMILES strings stand for the structures. Results filed as inconclusive are left out. Entries that show only a call come without a potency. Active and inactive are the calls of the source. Calls follow the shape of the dose curve; as a rule, active = well fitted activation curve with a large enough effect; inconclusive = small, poorly fitted or top-dose-only effect, or effect the other way; inactive = no such curve, though single readings can be large or run the other way.

Sequence of Pyruvate kinase PKLR (Homo sapiens) (P30613 whole entry, looked up): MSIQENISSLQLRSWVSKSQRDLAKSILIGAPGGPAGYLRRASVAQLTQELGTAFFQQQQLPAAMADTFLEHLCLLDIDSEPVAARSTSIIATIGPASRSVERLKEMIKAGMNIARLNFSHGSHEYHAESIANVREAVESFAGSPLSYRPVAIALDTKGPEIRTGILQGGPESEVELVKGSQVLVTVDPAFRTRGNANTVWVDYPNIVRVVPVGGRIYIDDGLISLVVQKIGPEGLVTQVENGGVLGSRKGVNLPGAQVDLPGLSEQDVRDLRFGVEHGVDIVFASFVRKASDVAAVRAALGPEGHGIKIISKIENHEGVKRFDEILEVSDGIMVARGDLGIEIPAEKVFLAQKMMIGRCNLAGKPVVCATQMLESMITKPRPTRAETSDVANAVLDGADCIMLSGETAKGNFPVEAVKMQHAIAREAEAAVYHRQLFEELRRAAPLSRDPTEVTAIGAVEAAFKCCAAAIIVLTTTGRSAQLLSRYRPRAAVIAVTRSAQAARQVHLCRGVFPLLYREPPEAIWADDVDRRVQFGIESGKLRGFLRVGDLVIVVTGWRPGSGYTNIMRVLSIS

This experiment has as its target Pyruvate kinase PKLR (Homo sapiens) (UniProt P30613). As to the kind of experiment: Secondary assay for Activators of Human Liver Pyruvate Kinase. As to conditions: purified hPK-L, LDH-coupled NADH fluorescence kinetic; series mostly up to 57.5 µM. The source says:
Confirmatory assay NIH Chemical Genomics Center [NCGC] Matthew G. Vander Heiden, M.D., Ph.D. [Harvard Medical School, 77 Avenue Louis Pasteur, Boston, MA 02115] NCGC Assay Overview: Human pyruvate kinase liver (hPK-L)enzyme was supplied as a highly purified (>95% pure) preparation from Harvard Medical School and a secondary assay was used to evaluate compounds. This assay couples the formation of pyruvate from hPK-R using lactate dehydrogenase (LDH) and NADH. The depletion of NADH is followed in a fluorescent-based kinetic assay that follows the formation of pyruvate to lactate, as catalyzed LDH. Pyruvate kinase substrates, PEP and ADP, were present in the assay at 0.1 mM and 4 mM respectively. In this kinetic assay initial rates were determined by following the fluorescence of NADH depletion.
NCGC Assay Protocol Summary: Three uL of substrate mix (final concentration, 50 mM Tris-Cl pH 8.0, 200 mM KCl, 15 mM MgCl2, 0.1 mM PEP, 4.0 mM ADP, and 0.2 mM NADH) was dispensed into black-solid 1536 well plates. 23 nL of compounds were delivered by a pin tool and 1 uL of enzyme mix (final concentrations, 10 nM hPK-L and 1 uM of LDH) was added. Plates were immediately placed in ViewLux (Perkin Elmer) and NADH fluorescence was determined at 30 second exposure intervals for between 3 and 6 minutes. Data were normalized to the uninhibited and EC100 activation using known activators such as fructose-bis-phosphate.
`O=S(=O)(NC1CCC(NS(=O)(=O)c2c(F)cccc2F)CC1)c1ccc2c(c1)OCCO2` (stereo not drawn): the Potency entry is “inactive”.

Turning to `Cn1c2cc(Br)sc2c2cnn(Cc3c(F)cccc3F)c(=O)c21`, the Potency result is “inactive”.

Consider `Cc1cc2c(s1)c1cnn(Cc3ccccc3F)c(=O)c1n2C`, for which the Potency is 3.52 µM (active).

In the case of `O=S(=O)(NCC1CN(S(=O)(=O)c2ccc3c(c2)OCCO3)C1)c1c(F)cccc1F`, the Potency result is “inactive”.

As for `O=S(=O)(c1ccc2c(c1)OCCO2)N1CCN(S(=O)(=O)c2ccccn2)CC1`, the Potency entry is “inactive”.

For the compound `Cc1cc2c(s1)c1cnn(Cc3ccc(F)cc3F)c(=O)c1n2C`, the Potency entry is “inactive”.

Consider `O=S(=O)(c1ccc2ccccc2c1)N1CCN(S(=O)(=O)c2c(F)cccc2F)CC1`, for which the Potency result is “inactive”.

`COc1cc2c(s1)c1cnn(Cc3ccccc3F)c(=O)c1n2C`: the Potency is 2.51 µM (active).

In the case of `O=C(c1c(F)cccc1F)N1CCN(S(=O)(=O)c2ccc3c(c2)OCCO3)CC1`, the Potency result is “inactive”.

With `CC(=O)c1cc2c(s1)c1cnn(Cc3ccccc3F)c(=O)c1n2C`, the Potency is 0.794 µM (active).

Consider `Cc1cc2c(s1)c1cnn(Cc3c(F)cccc3Cl)c(=O)c1n2C`, for which the Potency result was “inactive”.

Regarding `Cc1cc2c(s1)c1cnn(Cc3cccc(Cl)c3)c(=O)c1n2C`, the Potency result was “inactive”.

For the compound `Cc1nc2ccc(S(=O)(=O)N3CCN(S(=O)(=O)c4c(F)cccc4F)CC3)cc2s1`, the Potency result was “inactive”.

Turning to `Cn1c2cc(Br)sc2c2cnn(Cc3ccc(F)cc3F)c(=O)c21`, the Potency was 2.51 µM (active).

Turning to `Cn1c2cc(CO)sc2c2cnn(Cc3ccccc3F)c(=O)c21`, the Potency is 2.24 µM (active).

In the case of `O=S(=O)(NC1CCN(S(=O)(=O)c2c(F)cccc2F)C1)c1ccc2c(c1)OCCO2` (stereo not drawn), the Potency entry is “inactive”.

On to `COc1cccc(Cn2ncc3c4sc(B(O)O)cc4n(C)c3c2=O)c1`, for which the Potency result is “inactive”.

In the case of `O=S(=O)(c1ccc2c(c1)OCCCO2)N1CCN(S(=O)(=O)c2c(F)cccc2F)CC1`, the Potency result is “inactive”.

On to `O=S(=O)(c1c(F)cccc1F)C1CCN(S(=O)(=O)c2ccc3c(c2)OCCO3)CC1`, for which the Potency entry is “inactive”.

In the case of `Cn1c2cc(B(O)O)sc2c2cnn(Cc3c(F)cccc3Cl)c(=O)c21`, the Potency result is “inactive”.

On to `Cn1ccc2cc(S(=O)(=O)N3CCN(S(=O)(=O)c4c(F)cccc4F)CC3)ccc21`, for which the Potency entry was “inactive”.

Consider `Cn1c2cc(B(O)O)sc2c2cnn(Cc3ccccc3F)c(=O)c21`, for which the Potency result is “inactive”.

On to `Cc1cc2c(s1)c1cnn(Cc3ccccc3)c(=O)c1n2C`, for which the Potency entry is “inactive”.

Turning to `O=S(=O)(NCCCCNS(=O)(=O)c1c(F)cccc1F)c1ccc2c(c1)OCCO2`, the Potency result is “inactive”.

As to `COc1ccc(Cn2ncc3c4sc(C)cc4n(C)c3c2=O)cc1F`, the Potency result is “inactive”.

Take `C[C@H]1CN(S(=O)(=O)c2ccc3c(c2)OCCO3)CCN1S(=O)(=O)c1c(F)cccc1F`: the Potency result was “inactive”.

On to `O=S(=O)(c1ccc2c(c1)OCCO2)N1CCN(S(=O)(=O)c2cccc[n+]2[O-])CC1`, for which the Potency entry was “inactive”.

Consider `Cn1c2ccsc2c2cnn(Cc3ccc(F)cc3)c(=O)c21`, for which the Potency is 17.8 µM (active).

For the compound `COc1cccc(Cn2ncc3c4sc(Br)cc4n(C)c3c2=O)c1`, the Potency result was “inactive”.

Turning to `Cc1cc2c(s1)c1c(C)nn(Cc3ccccc3F)c(=O)c1n2C`, the Potency entry is “inactive”.

`O=C1CN(S(=O)(=O)c2ccc3c(c2)OCCO3)CCN1S(=O)(=O)c1c(F)cccc1F`: the Potency result was “inactive”.

As for `Cn1c2cc(Br)sc2c2cnn(Cc3c(F)cccc3Cl)c(=O)c21`, the Potency was 7.94 µM (active).

As to `COc1ccc(S(=O)(=O)N2CCN(S(=O)(=O)c3ccc4c(c3)OCCO4)CC2)cc1`, the Potency result was “inactive”.

The values above are taken from PubChem BioAssay AID1541 (National Center for Advancing Translational Sciences (NCATS), 2009).
